Results filed as inconclusive are left out. A call without a number means that no potency is given here. Activity calls are given as the source filed them. The call rests on the fitted dose curve; in most records, active means well fitted inhibition curve with a large enough effect; inconclusive means small, poorly fitted or top-dose-only effect; inactive means flat fitted curve, though single readings scatter.

The experiment deals with Aldehyde dehydrogenase, mitochondrial (Homo sapiens) (UniProt P05091). Description: qHTS for Inhibitors of the Aldehyde Dehydrogenase Family (ALDH2) Primary screen (AID 2061308). Further: nearly all actives have a fitted effect of over 55% in size. The note with it: ALDH2 enzyme inhibition qHTS, 1536-well; series mostly up to 56 µM. (In general: qHTS replaces the single test concentration by a dilution series.)
In the case of `C=C1C(=O)OC2/C=C(\CO)CC/C=C(\C=O)C(OC)C(OC(=O)C(C)CC)C12` (stereo not given), the Potency entry was “inactive”.

With `CC(=O)OC1C[C@@]2(C)[C@@H](CC[C@@H](C)[C@]23Cc2c(O)cc4c(c2O3)CNC4=O)C(C)(C)[C@@H]1O` (stereo not given in full), the Potency entry is “inactive”.

Regarding `C/C1=C/CCC2=CC(OC2=O)C(C)(C)/C=C/C1=O` (stereo not given), the Potency entry was “inactive”.

Regarding `Cn1c(=O)c2nc(/C=C/c3cccc(Cl)c3)n(C)c2n(C)c1=O`, the Potency entry was “inactive”.

For `CC(=O)OC1CCC2(C)C(CCC3(C)C2CC=C2C4C(C)C(C)CCC4(C)CCC23C)C1(C)C(=O)O` (stereo not given), the Potency result was “inactive”.

With `CC1CCC(=O)CC(O)C(O)CC(=O)O1` (stereo not given), the Potency entry was “inactive”.

With `C/C=C(\C)C(=O)OCC1OC(OC2OC(COC(=O)/C(C)=C/C)C(OC3OC(CO)C(OC(=O)/C(C)=C/C)C(OC(=O)/C(C)=C/C)C3O)C(O)C2O)C(O)C(O)C1OC1OC(CO)C(OC(=O)/C(C)=C/C)C(OC(=O)/C(C)=C/C)C1O` (stereo not given), the Potency entry is “inactive”.

On to `C=C1CC(=O)C2OC2(C)CC2OC(=O)C(=C)C2C(O)C1OC(=O)/C(C)=C\C` (stereo not given), for which the Potency entry is “inactive”.

As to `C=C(C)C1Cc2cc(C(=O)OC3OC(CO)C(O)C(O)C3O)ccc2O1` (stereo not given), the Potency result is “inactive”.

Take `COc1cc(CO)cc(OC)c1O[C@@H]1O[C@H](CO)[C@@H](O)[C@H](O)[C@H]1O`: the Potency entry is “inactive”.

Consider `COC(=O)C1=CO[C@@H](O[C@@H]2O[C@H](CO)[C@@H](O)[C@H](O)[C@H]2O)[C@@H]2C(CO)=CC[C@]12O`, for which the Potency result is “inactive”.

For `CCC(C)/C=C(C)/C=C/C1=CC2=C(Cl)C(=O)C(C)(OC(C)=O)C(=O)C2=CN1C(CCC(=O)O)C(=O)O` (stereo not given), the Potency result was “inactive”.

Consider `C=C[C@](C)(O)CC[C@H]1C(C)=CC(=O)[C@H]2C(C)(C)CCC[C@]12C`, for which the Potency entry was “inactive”.

As to `Cn1nccc1-c1ccccc1Oc1ccc(S(=O)(=O)Nc2nccs2)cc1C#N`, the Potency result is “inactive”.

Consider `C=C1CC2C3(C)C(OC(C)=O)CC(=O)OC(C)(C)C3C(O)C(OC(C)=O)C2(C)C2C(=O)OC(C)C(=O)C12C` (stereo not given), for which the Potency entry is “inactive”.

Take `OCC1OC(Oc2cc(O)c3c(c2)OC(c2ccc(O)cc2)C(O)C3)C(O)C1O` (stereo not given): the Potency entry was “inactive”.

As for `C[C@@H]1O[C@@H](O[C@H]2[C@H](O[C@H]3[C@H](O[C@H]4CC[C@@]5(C)C(CC[C@]6(C)C5CC=C5[C@@H]7CC(C)(C)CC[C@]7(C(=O)O[C@@H]7O[C@H](CO)[C@@H](O[C@@H]8O[C@@H](C)[C@H](O)[C@@H](O)[C@H]8O)[C@H](O)[C@H]7O)CC[C@]56C)C4(C)C)OC[C@H](O)[C@@H]3O)O[C@H](CO)[C@@H](O)[C@@H]2O)[C@H](O)[C@H](O)[C@H]1O` (stereo not given in full), the activity change, negative = inhibition was 3.25% [at 11.2 µM] (inactive).

In the case of `CCC(C)/C=C(C)/C=C/C1=CC2=CC(=O)C3(C)OC(C)(O)C(C(=O)OC)C3C2=CO1` (stereo not given), the Potency entry is “inactive”.

`Cc1c(CN2CCN(C(=O)C(C)O)CC2)sc2c(N3CCOCC3)nc(-c3cnc(N)nc3)nc12` (stereo not given): the Potency entry was “inactive”.

As to `CC(C)CC1(C(=O)OCc2ccc(O[C@@H]3O[C@H](CO)[C@@H](O)[C@H](O)[C@H]3O)cc2)CC(=O)OC(C(=O)O)CC(=O)OCC2OC(O1)C(OC(=O)/C=C/c1ccc(O)cc1)C(O)C2O` (stereo not given in full), the Potency result is “inactive”.

Regarding `COc1ccc(CCO[C@@H]2O[C@H](CO[C@@H]3OC[C@H](O)[C@H](O)[C@H]3O)[C@@H](O)[C@H](O)[C@H]2O)cc1`, the Potency result is “inactive”.

With `CCOC(=O)c1c(C)nn(-c2cccc([N+](=O)[O-])c2)c1C`, the Potency result was “inactive”.

As to `C=C(C)C(=O)OC1CC2(C)OC(=CC2=O)C(=C)CC2OC(=O)C(=C)C12` (stereo not given), the Potency entry is “inactive”.

For the molecule `CC(C)C[C@@H]1NC(=O)[C@@H]2C[C@@]34C[C@@H]5[C@@]6(C)CCCC(C)(C)C6CC[C@@]5(C)N(c5ccccc53)[C@H]4N2C1=O` (stereo not given in full), the Potency result is “inactive”.

For `C/C(=C/CO)CC[C@@H]1[C@@]2(C)CCC[C@](C)(C(=O)O)C2CC[C@@]1(C)O` (stereo not given in full), the Potency result is “inactive”.

Take `CC(=O)OCC1OC(OC2COC(OC3COC(OC4C(OC5C(CO)OC(OC6CCC7(C)C(CCC8(C)C7CC=C7C9CC(C)(C)CCC9(C(=O)OC9OC(CO)C(O)C(O)C9OC9OCC(OC%10OCC(O)(CO)C%10O)C(O)C9O)C(O)CC78C)C6(C)C)C(O)C5O)OCC(O)C4O)C(O)C3O)C(O)C2O)C(OC(=O)/C=C/c2ccccc2)C(O)C1OC(C)=O` (stereo not given): the activity change, negative = inhibition is 6.5% [at 11.2 µM] (inactive).

`C=CC1(C)CC(OC(=O)/C(C)=C\COC(C)=O)C(C(=C)C(=O)O)C(O)C1C(=C)CO` (stereo not given): the Potency result was “inactive”.

In the case of `O=C1N(CC2CCCCN2)CCN1c1ccccc1` (stereo not given), the Potency result was “inactive”.

Turning to `CC1(C=O)CCCC2(C)C1CCC13CC(CO)C(CCC12)C3` (stereo not given), the Potency entry was “inactive”.

For the molecule `COC(=O)[C@]1(C)CCC[C@@]2(C)C(=O)CC[C@H]3C(=O)C=C(CC[C@@H]21)C3O` (stereo not given in full), the Potency entry is “inactive”.

`COc1cc(C)c(C(=O)O[C@H]2[C@@H](OC(C)=O)[C@H](n3ccc(=O)[nH]c3=O)O[C@@H]2CO)c(OC)c1`: the Potency entry is “inactive”.

With `CC(C)(O)C1=CCC23COC(C2)C(O)(C(=O)O)CCC13` (stereo not given), the Potency entry is “inactive”.

Regarding `COC(=O)C1=CO[C@@H](O[C@@H]2O[C@H](CO)[C@@H](O)[C@H](O)[C@H]2O)C2C1CC(O)C2C` (stereo not given in full), the Potency entry was “inactive”.

Consider `O=C(Nc1ccn(Cc2c(F)cccc2C(F)(F)F)n1)c1c(F)cccc1F`, for which the Potency entry is “inactive”.

In the case of `CC(=O)O[C@H]1CC2C(COC(=O)CC(C)C)=CO[C@@H](OC(=O)CC(C)C)C2[C@]12CO2` (stereo not given in full), the Potency entry is “inactive”.

`CC(C)c1cc2c(c(O)c1O[C@@H]1O[C@H](CO)[C@@H](O)[C@H](O)[C@H]1O)CC1(O)CCC(O)C(C)(C)C1CC2` (stereo not given in full): the Potency entry is “inactive”.

Regarding `C=C1CC2(C(=O)O)CC1CCC2C1(C)CCCC2(C)C(=O)OC(O)C21` (stereo not given), the Potency entry was “inactive”.

As to `C=C1C(=O)O[C@@H]2[C@H]1CC[C@H](C)C(CCC(=O)O)C2(C)O` (stereo not given in full), the Potency result is “inactive”.

Regarding `C[C@@H]1C[C@H](O)/C=C/[C@H](O)[C@@H](O)CC(=O)O1`, the Potency result was “inactive”.

Turning to `N#Cc1ccc(Nc2nc(-c3ccc(O)cc3O)cs2)cc1C(F)(F)F`, the Potency result was “inactive”.

Values taken from PubChem BioAssay (NCATS).
